# Measured values taken from paper PMC7862700, “An all-to-all approach to the identification of sequence-specific readers for epigenetic DNA modifications on cytosine”.
# Tests used:
# Assay in all cases: DAPPL (digital affinity profiling via proximity ligation, sequencing); 10 mM Tris-HCl pH 7.5, 50 mM NaCl, 1 mM DTT, 4% glycerol, room temperature, 30 min; GST-TFs on glutathione beads, 16-mer random dsDNA library, 0.1% formaldehyde crosslink after washing; high values mean tight binding
# [1] = target: T1, FLI1 (Homo sapiens, UniProt Q01543 1-452); conditions: protein: recombinant; tags: N-terminal GST; dsDNA, one strand shown
# T1 sequence: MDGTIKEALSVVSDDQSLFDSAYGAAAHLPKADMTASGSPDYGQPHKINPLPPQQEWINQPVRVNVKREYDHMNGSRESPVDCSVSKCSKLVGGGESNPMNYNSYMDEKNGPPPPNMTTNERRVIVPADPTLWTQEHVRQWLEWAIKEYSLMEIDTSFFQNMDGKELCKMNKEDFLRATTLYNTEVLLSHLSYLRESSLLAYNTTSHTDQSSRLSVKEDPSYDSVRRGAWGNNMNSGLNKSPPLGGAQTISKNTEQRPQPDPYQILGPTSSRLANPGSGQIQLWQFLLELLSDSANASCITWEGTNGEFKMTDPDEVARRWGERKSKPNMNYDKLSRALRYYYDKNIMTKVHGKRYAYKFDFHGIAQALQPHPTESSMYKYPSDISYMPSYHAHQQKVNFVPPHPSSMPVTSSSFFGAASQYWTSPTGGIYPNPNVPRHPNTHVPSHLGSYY
# How it was run: (§1)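 GST fusions of human transcription factors were expressed in yeast and captured with glutathione beads. Once given DNA barcodes and pooled alongside a tag-only sample, they were incubated for 30 min at room temperature with 200 nmole of a random double-stranded 16-mer DNA library in Tris/NaCl/DTT/glycerol buffer, then washed, crosslinked (0.1% formaldehyde), proximity-ligated, PCR-amplified and sequenced on an Illumina NextSeq500. The binding signal of each hexamer is its read frequency for a factor divided by its frequency for the tag-only sample.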
# [2] = target: T2, ELK1 (Homo sapiens, UniProt P19419 1-428); conditions: protein: recombinant; tags: N-terminal GST; dsDNA, one strand shown
# T2 sequence: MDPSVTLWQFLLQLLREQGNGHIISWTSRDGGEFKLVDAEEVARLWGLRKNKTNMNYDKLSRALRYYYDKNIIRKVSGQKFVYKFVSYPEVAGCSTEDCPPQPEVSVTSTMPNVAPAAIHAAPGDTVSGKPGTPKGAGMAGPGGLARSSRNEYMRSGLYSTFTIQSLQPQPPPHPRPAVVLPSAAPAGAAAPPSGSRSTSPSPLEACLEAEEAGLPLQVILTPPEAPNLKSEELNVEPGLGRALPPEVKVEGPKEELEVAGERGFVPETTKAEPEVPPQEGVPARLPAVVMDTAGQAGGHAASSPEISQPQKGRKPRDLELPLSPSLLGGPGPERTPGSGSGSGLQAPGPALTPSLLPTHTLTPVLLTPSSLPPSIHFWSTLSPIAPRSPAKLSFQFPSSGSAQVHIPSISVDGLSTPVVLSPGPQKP
# How it was run: as §1
# [3] = target: T3, GABPA (Homo sapiens, UniProt Q06546 1-454); conditions: protein: recombinant; tags: N-terminal GST; dsDNA, one strand shown
# T3 sequence: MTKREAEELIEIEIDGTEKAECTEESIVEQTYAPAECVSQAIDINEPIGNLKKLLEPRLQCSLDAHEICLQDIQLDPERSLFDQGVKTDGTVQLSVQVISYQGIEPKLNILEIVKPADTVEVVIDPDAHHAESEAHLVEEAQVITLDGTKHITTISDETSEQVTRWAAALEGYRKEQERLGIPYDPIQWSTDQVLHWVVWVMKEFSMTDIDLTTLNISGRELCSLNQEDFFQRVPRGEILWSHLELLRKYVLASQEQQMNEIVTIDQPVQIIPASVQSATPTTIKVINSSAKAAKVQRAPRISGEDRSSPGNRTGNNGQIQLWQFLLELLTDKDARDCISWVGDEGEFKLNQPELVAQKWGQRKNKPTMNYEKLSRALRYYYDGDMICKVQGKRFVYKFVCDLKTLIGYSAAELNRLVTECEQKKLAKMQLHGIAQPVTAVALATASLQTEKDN
# How it was run: as §1
# [4] = target: T4, ERG (Homo sapiens, UniProt P11308 1-479); conditions: protein: recombinant; tags: N-terminal GST; dsDNA, one strand shown
# T4 sequence: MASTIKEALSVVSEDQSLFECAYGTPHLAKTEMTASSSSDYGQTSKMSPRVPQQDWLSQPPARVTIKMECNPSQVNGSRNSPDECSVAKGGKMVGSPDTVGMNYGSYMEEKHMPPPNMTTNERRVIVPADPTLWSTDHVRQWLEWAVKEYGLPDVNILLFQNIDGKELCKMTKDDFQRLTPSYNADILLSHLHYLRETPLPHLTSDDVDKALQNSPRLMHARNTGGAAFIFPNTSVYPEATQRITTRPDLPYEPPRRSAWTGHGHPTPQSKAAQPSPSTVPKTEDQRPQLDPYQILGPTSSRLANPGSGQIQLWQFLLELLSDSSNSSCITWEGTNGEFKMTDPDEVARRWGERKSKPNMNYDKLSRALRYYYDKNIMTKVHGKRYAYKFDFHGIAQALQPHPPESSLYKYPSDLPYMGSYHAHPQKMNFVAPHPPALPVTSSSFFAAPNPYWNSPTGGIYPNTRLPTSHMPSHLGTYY
# How it was run: as §1
# [5] = target: ELF1 (Homo sapiens, UniProt P32519 1-619); conditions: protein: recombinant; tags: N-terminal GST; dsDNA, one strand shown
# Chain of ELF1 (P32519 whole entry): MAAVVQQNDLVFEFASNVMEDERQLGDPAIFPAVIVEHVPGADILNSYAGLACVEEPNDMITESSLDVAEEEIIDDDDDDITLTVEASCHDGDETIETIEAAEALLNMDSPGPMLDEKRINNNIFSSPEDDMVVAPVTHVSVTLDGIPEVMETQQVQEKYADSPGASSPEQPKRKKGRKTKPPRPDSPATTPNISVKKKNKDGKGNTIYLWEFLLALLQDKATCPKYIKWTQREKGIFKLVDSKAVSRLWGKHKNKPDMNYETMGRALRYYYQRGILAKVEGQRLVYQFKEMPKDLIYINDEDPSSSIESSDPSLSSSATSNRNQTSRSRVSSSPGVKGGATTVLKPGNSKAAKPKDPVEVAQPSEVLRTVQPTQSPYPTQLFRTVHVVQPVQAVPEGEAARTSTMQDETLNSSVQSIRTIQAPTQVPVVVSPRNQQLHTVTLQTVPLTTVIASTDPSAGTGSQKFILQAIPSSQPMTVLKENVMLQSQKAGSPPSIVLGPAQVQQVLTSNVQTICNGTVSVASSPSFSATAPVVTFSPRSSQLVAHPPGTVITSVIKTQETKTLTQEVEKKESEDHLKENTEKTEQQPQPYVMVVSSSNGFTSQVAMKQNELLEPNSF
# How it was run: as §1
# [6] = target: T5, EHF (Homo sapiens, UniProt Q9NZC4 1-300); conditions: protein: recombinant; tags: N-terminal GST; dsDNA, one strand shown
# T5 sequence: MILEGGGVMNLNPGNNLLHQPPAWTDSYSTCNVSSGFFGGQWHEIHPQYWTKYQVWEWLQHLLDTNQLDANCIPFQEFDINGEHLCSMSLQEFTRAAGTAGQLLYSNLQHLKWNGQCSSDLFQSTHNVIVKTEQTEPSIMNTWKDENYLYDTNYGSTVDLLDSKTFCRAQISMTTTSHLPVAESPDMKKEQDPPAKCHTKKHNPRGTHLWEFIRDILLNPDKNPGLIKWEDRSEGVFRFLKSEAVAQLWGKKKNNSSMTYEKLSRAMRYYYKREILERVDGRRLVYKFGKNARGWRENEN
# How it was run: as §1
# [7] = target: SPI1 (Homo sapiens, UniProt P17947 1-270); conditions: protein: recombinant; tags: N-terminal GST; dsDNA, one strand shown
# How it was run: as §1
# [8] = target: SPIB (Homo sapiens, UniProt Q01892 1-262); conditions: protein: recombinant; tags: N-terminal GST; dsDNA, one strand shown
# Chain of SPIB (Q01892 whole entry): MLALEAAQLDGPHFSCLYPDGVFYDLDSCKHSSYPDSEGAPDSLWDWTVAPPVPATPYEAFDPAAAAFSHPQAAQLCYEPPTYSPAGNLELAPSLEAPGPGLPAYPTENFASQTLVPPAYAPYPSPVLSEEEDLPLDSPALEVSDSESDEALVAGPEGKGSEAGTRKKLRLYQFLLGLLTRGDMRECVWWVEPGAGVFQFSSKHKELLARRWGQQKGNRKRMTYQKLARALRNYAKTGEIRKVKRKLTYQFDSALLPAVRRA
# How it was run: as §1
# [9] = target: T6, ELK3 (Homo sapiens, UniProt P41970 1-407); conditions: protein: recombinant; tags: N-terminal GST; dsDNA, one strand shown
# T6 sequence: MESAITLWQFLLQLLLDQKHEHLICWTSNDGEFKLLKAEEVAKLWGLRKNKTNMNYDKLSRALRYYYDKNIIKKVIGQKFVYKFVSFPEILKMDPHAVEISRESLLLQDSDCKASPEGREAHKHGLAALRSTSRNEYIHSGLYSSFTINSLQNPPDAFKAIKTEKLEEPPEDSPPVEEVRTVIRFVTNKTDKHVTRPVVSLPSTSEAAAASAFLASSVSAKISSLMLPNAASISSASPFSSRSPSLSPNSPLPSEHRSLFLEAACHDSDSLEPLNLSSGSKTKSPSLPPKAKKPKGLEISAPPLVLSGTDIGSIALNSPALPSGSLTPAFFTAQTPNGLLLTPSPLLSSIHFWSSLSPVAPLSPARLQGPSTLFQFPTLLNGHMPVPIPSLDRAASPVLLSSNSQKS
# How it was run: as §1
# [10] = target: T7, FEV (Homo sapiens, UniProt Q99581 1-238); conditions: protein: recombinant; tags: N-terminal GST; dsDNA, one strand shown
# T7 sequence: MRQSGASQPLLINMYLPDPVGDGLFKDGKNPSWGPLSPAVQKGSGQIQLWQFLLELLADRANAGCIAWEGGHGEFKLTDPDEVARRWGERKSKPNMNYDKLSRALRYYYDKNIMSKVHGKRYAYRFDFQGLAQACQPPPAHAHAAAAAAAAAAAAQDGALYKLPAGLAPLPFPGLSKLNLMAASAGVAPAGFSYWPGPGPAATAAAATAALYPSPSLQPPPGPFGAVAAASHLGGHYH
# How it was run: as §1
# [11] = target: ETV5 (Homo sapiens, UniProt P41161 1-510); conditions: protein: recombinant; tags: N-terminal GST; dsDNA, one strand shown
# Chain of ETV5 (P41161 whole entry): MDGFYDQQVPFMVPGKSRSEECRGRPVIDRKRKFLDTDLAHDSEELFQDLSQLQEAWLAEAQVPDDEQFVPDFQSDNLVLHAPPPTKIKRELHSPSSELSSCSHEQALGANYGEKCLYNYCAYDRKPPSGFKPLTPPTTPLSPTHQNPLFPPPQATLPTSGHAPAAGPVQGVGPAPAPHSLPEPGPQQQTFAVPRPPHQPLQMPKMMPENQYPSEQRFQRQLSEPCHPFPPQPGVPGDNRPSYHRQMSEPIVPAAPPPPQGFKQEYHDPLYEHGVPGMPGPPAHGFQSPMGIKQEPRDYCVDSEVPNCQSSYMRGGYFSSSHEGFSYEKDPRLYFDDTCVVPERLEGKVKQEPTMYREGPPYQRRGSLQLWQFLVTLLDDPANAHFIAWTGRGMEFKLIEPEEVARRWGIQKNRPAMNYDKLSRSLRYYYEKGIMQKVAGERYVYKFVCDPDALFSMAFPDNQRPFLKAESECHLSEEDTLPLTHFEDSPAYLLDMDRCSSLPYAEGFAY
# How it was run: as §1
# [12] = target: HSF1 (Homo sapiens, UniProt Q00613 1-529); conditions: protein: recombinant; tags: N-terminal GST; chain copies: 3; dsDNA, one strand shown
# Chain of HSF1 (Q00613 whole entry): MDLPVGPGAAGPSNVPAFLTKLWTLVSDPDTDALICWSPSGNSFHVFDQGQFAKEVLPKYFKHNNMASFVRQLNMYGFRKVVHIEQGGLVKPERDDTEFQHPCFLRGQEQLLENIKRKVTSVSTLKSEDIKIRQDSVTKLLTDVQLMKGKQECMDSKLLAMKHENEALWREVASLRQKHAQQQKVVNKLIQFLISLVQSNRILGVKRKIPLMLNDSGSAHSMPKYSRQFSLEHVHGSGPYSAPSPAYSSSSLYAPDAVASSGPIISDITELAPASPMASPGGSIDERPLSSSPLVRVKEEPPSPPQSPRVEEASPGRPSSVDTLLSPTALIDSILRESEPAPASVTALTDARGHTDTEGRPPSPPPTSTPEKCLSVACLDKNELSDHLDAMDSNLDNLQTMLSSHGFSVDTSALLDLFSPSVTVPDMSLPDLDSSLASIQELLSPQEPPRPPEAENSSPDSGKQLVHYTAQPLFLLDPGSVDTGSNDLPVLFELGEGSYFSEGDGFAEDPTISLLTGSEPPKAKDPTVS
# How it was run: as §1
# [13] = target: T8, SPIC (Homo sapiens, UniProt Q8N5J4 1-248); conditions: protein: recombinant; tags: N-terminal GST; dsDNA, one strand shown
# T8 sequence: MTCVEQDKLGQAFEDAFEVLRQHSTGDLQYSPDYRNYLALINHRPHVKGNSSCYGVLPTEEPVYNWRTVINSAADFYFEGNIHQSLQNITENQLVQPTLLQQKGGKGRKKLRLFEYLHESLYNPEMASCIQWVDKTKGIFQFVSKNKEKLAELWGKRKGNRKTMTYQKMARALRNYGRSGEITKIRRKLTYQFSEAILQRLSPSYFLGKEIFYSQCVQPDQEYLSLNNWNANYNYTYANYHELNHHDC
# How it was run: as §1
# [14] = target: ELF4 (Homo sapiens, UniProt Q99607 1-663); conditions: protein: recombinant; tags: N-terminal GST; dsDNA, one strand shown
# Chain of ELF4 (Q99607 whole entry): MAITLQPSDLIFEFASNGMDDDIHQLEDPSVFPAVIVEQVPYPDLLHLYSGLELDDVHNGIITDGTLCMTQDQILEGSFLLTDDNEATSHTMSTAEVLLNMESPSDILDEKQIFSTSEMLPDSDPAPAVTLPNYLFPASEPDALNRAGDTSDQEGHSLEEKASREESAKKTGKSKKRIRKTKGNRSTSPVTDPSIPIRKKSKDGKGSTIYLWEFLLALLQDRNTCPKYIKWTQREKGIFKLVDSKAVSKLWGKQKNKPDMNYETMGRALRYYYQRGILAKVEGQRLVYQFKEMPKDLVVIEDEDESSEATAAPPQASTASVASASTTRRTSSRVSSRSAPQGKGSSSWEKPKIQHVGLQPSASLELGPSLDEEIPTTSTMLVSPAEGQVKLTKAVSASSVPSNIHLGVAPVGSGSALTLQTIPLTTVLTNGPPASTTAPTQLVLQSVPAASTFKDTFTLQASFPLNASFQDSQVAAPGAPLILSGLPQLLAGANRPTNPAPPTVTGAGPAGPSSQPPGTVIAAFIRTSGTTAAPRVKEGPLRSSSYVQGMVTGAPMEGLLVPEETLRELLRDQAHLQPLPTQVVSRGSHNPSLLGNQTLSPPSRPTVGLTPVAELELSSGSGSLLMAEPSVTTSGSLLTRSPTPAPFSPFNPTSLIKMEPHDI
# How it was run: as §1
# [15] = target: T9, ELK4 (Homo sapiens, UniProt P28324-2 1-405); conditions: protein: recombinant; tags: N-terminal GST; dsDNA, one strand shown
# T9 sequence: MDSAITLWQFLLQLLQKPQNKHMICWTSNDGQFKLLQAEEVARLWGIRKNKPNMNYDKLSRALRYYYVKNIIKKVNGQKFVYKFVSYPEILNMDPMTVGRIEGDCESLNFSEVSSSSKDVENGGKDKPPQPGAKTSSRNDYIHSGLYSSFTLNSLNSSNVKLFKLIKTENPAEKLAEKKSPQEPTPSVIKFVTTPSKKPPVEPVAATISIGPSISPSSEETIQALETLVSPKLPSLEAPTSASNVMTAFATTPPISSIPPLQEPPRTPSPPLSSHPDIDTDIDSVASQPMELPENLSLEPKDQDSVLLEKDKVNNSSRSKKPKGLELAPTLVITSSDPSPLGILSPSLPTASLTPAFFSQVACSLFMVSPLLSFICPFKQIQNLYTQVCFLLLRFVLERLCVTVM
# How it was run: as §1
# [16] = target: T10, ETV2 (Homo sapiens, UniProt O00321 1-342); conditions: protein: recombinant; tags: N-terminal GST; dsDNA, one strand shown
# T10 sequence: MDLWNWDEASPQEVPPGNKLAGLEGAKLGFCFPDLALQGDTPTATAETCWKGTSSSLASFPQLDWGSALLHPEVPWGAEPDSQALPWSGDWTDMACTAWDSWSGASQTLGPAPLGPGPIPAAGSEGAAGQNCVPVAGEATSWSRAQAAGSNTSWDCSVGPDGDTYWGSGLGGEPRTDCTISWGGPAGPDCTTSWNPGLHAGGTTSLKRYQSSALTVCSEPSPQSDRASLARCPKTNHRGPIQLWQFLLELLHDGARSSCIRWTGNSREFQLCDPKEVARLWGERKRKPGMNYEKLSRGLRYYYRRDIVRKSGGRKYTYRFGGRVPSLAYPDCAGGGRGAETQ
# How it was run: as §1
# [17] = target: T11, ELF3 (Homo sapiens, UniProt P78545 1-371); conditions: protein: recombinant; tags: N-terminal GST; dsDNA, one strand shown
# T11 sequence: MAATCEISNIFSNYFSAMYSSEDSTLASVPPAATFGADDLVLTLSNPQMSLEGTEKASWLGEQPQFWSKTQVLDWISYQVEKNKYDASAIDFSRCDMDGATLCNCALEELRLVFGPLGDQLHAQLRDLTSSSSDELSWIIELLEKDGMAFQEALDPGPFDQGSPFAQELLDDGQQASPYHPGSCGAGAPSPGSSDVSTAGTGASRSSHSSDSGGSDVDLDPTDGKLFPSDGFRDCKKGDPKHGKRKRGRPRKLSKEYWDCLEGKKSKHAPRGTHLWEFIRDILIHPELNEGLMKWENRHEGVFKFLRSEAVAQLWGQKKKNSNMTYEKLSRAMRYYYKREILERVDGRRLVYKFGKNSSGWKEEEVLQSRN
# How it was run: as §1
# [18] = target: CRX (Homo sapiens, UniProt O43186 1-299); conditions: protein: recombinant; tags: N-terminal GST; dsDNA, one strand shown
# Chain of CRX (O43186 whole entry): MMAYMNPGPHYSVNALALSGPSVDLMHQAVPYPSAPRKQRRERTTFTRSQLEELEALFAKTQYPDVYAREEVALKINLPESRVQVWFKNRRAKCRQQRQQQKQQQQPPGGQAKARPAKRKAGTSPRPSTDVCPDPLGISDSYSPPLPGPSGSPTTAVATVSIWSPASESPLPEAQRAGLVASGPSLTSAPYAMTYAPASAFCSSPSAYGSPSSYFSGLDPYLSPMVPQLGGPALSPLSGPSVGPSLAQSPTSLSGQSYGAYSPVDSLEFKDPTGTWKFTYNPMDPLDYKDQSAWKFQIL
# How it was run: as §1
# [19] = target: ETV1 (Homo sapiens, UniProt P50549 1-477); conditions: protein: recombinant; tags: N-terminal GST; dsDNA, one strand shown
# Chain of ETV1 (P50549 whole entry): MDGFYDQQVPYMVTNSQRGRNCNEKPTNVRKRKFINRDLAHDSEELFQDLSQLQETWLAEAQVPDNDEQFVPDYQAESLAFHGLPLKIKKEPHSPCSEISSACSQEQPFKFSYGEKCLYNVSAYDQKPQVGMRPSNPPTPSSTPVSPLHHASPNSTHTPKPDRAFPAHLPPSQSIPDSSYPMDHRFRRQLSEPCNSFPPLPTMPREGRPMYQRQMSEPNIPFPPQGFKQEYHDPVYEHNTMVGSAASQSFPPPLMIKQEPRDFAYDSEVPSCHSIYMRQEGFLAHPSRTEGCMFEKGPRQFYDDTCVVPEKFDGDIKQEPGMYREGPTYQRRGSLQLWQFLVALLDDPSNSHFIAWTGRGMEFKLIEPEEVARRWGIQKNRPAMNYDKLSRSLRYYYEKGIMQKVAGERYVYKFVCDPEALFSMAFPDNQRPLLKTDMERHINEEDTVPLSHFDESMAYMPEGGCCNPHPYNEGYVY
# How it was run: as §1
sequence,measurement,setting,value
ATGGGT,binding signal,[1],"1.39 fold enrichment (6-mer frequency, TF over GST control)"
same,binding signal,[2],"1.37 fold enrichment (6-mer frequency, TF over GST control)"
same,binding signal,[3],"1.28 fold enrichment (6-mer frequency, TF over GST control)"
same,binding signal,[4],"1.43 fold enrichment (6-mer frequency, TF over GST control)"
same,binding signal,[5],"1.3 fold enrichment (6-mer frequency, TF over GST control)"
same,binding signal,[6],"1.46 fold enrichment (6-mer frequency, TF over GST control)"
same,binding signal,[7],"1.21 fold enrichment (6-mer frequency, TF over GST control)"
same,binding signal,[8],"1.29 fold enrichment (6-mer frequency, TF over GST control)"
same,binding signal,[9],"1.44 fold enrichment (6-mer frequency, TF over GST control)"
same,binding signal,[10],"1.28 fold enrichment (6-mer frequency, TF over GST control)"
same,binding signal,[11],"1.5 fold enrichment (6-mer frequency, TF over GST control)"
same,binding signal,[12],"1.08 fold enrichment (6-mer frequency, TF over GST control)"
same,binding signal,[13],"1.36 fold enrichment (6-mer frequency, TF over GST control)"
same,binding signal,[14],"1.35 fold enrichment (6-mer frequency, TF over GST control)"
same,binding signal,[15],"1.33 fold enrichment (6-mer frequency, TF over GST control)"
same,binding signal,[16],"1.36 fold enrichment (6-mer frequency, TF over GST control)"
same,binding signal,[17],"1.31 fold enrichment (6-mer frequency, TF over GST control)"
same,binding signal,[18],"1.11 fold enrichment (6-mer frequency, TF over GST control)"
same,binding signal,[19],"1.21 fold enrichment (6-mer frequency, TF over GST control)"
